# Experimental data: PubChem BioAssay (Tox21)
# Records with an inconclusive call do not appear. A call without a number means that no potency is given here. Unmarked numbers belong to inactive results. Active and inactive are the calls of the source. The call rests on the fitted dose curve; in most records, active means well fitted curve in the direction sought with a large enough effect in the repeat runs; inconclusive means weak or mixed curves; inactive means no such curve, though single readings can be large; an effect the other way counts as inactive or inconclusive.
# Assay: qHTS assay for identifying genotoxic compounds that show differential cytotoxicity against isogenic chicken DT40 cell lines with known DNA damage response pathways - Rev3 mutant cell line (AID 743014); further: nearly all actives have a fitted effect of over 55% in size; further: potency means the concentration at half of the fitted maximal effect
# Conditions: chicken DT40 Rev3-/- viability, CellTiter-Glo, 40 h; series mostly up to 68.4 µM
SMILES,Potency,"activity, negative = cytotoxicity"
CCC(CC)CO,inactive,
CC1COc2ccccc2N1 (centres undefined),inactive,
NCCS,inactive,
CCCCCCCCC1CCC(=O)O1 (centres undefined),inactive,
Cc1cccc2nccnc12,inactive,
CCCCCOC(=O)CCC,inactive,
CN1C(C)(C)CCCC1(C)C,inactive,
CCCCCCOc1ccccc1C(N)=O,21.1 µM (active),
O=C(NCCN1CCOCC1)c1ccc(Cl)cc1,inactive,
Nc1ncnc(Nc2ccccc2)n1,inactive,
C=C(C)C(=O)OCC(C)(C)COC(=O)C(=C)C,inactive,
COc1ccc(Br)c(C)c1,inactive,
COC(=O)C1CC(=O)C(C(=O)OC)CC1=O (centres undefined),,6.72% [at 8.53 µM]
Cc1c(I)c(=O)n(-c2ccccc2)n1C,inactive,
O=C1c2ccccc2C(=O)C1c1ccccc1,inactive,
BrCCCCCBr,inactive,
CC(C)C[C@H](NC(=O)CNC(=O)[C@H](Cc1ccc(O)cc1)NC(=O)[C@H](CO)NC(=O)[C@H](Cc1c[nH]c2ccccc12)NC(=O)[C@H](Cc1cnc[nH]1)NC(=O)[C@@H]1CCC(=O)N1)C(=O)N[C@@H](CCCN=C(N)N)C(=O)N1CCC[C@H]1C(=O)NCC(N)=O (stereo in doubt),inactive,
Nc1ccc(S(=O)(=O)Nc2ccc(Cl)nn2)cc1,inactive,
OCCN(CCO)c1cccc(Cl)c1,inactive,

# Assay: qHTS assay for identifying genotoxic compounds that show differential cytotoxicity against isogenic chicken DT40 cell lines with known DNA damage response pathways - Rad54/Ku70 mutant cell line (AID 743015); further: nearly all actives have a fitted effect of over 60% in size; further: potency means the concentration at half of the fitted maximal effect
# Conditions: DT40 Rad54/Ku70 mutant viability, CellTiter-Glo, 40 h; series mostly up to 66.8 µM
SMILES,Potency,"activity change, negative = cytotoxicity"
CCC(CC)CO,inactive,
CC1COc2ccccc2N1 (centres undefined),inactive,
NCCS,inactive,
CC(C)(C)OC(=O)c1ccc(O)cc1,inactive,
CC(C)OC(=O)CCCCC(=O)OC(C)C,inactive,
CCCCCCCCC1CCC(=O)O1 (centres undefined),inactive,
Cc1cccc2nccnc12,inactive,
CCCCCOC(=O)CCC,inactive,
CN1C(C)(C)CCCC1(C)C,inactive,
CCCCCCOc1ccccc1C(N)=O,21.1 µM (active),
O=C(O)C(=O)Cc1ccccc1,inactive,
O=C(NCCN1CCOCC1)c1ccc(Cl)cc1,inactive,
Nc1ncnc(Nc2ccccc2)n1,inactive,
C=C(C)C(=O)OCC(C)(C)COC(=O)C(=C)C,inactive,
c1ccc2nccnc2c1,63.1 µM (active),
COc1ccc(Br)c(C)c1,inactive,
COC(=O)C1CC(=O)C(C(=O)OC)CC1=O (centres undefined),,-1.14% [at 8.55 µM]
O=C1c2ccccc2C(=O)C1c1ccccc1,inactive,
BrCCCCCBr,inactive,
CC(C)C[C@H](NC(=O)CNC(=O)[C@H](Cc1ccc(O)cc1)NC(=O)[C@H](CO)NC(=O)[C@H](Cc1c[nH]c2ccccc12)NC(=O)[C@H](Cc1cnc[nH]1)NC(=O)[C@@H]1CCC(=O)N1)C(=O)N[C@@H](CCCN=C(N)N)C(=O)N1CCC[C@H]1C(=O)NCC(N)=O (stereo in doubt),inactive,
CN(CCOc1ccc(NS(C)(=O)=O)cc1)CCc1ccc(NS(C)(=O)=O)cc1,13.3 µM (active),
O=C(O)c1cc(Br)c(O)c(Br)c1,inactive,
NCCN1CCOCC1,inactive,
Nc1ccc(S(=O)(=O)Nc2ccc(Cl)nn2)cc1,inactive,
OCCN(CCO)c1cccc(Cl)c1,inactive,
CCOc1cc([N+](=O)[O-])c(OCC)cc1N1CCOCC1,inactive,

# Assay: qHTS assay to identify small molecule antagonists of the androgen receptor (AR) signaling pathway - cell viability counter screen (AID 743033; further: nearly all actives have a fitted effect of over 45% in size)
# Conditions: AR-bla HEK293 viability, CellTiter-Glo luminescence, 16 h; series mostly up to 58.5 µM
SMILES,Potency,"activity change, negative = cytotoxicity"
CCC(CC)CO,inactive,
CC1COc2ccccc2N1 (centres undefined),inactive,
NCCS,inactive,
CC(C)CC(=O)O,inactive,
Cc1cccc2nccnc12,inactive,
CCCCCOC(=O)CCC,inactive,
CN1C(C)(C)CCCC1(C)C,inactive,
C[C@@H]1O[C@@H](O[C@@H]2[C@@H](O)[C@H](OCCc3ccc(O)c(O)c3)O[C@H](CO[C@@H]3O[C@H](CO)[C@@H](O)[C@H](O)[C@H]3O)[C@H]2OC(=O)/C=C/c2ccc(O)c(O)c2)[C@H](O)[C@H](O)[C@H]1O,inactive,
O=C(NCCN1CCOCC1)c1ccc(Cl)cc1,inactive,
Nc1ncnc(Nc2ccccc2)n1,inactive,
C=C(C)C(=O)OCC(C)(C)COC(=O)C(=C)C,inactive,
BrCc1cccc(Oc2ccccc2)c1,inactive,
c1ccc2nccnc2c1,inactive,
COc1ccc(Br)c(C)c1,inactive,
COC(=O)C1CC(=O)C(C(=O)OC)CC1=O (centres undefined),,-11.9% [at 7.04 µM]
CCOC(=O)CC(=O)c1ccccc1,inactive,
Cc1c(I)c(=O)n(-c2ccccc2)n1C,inactive,
COc1ccc(S(=O)(=O)N2c3ccc(Cl)cc3[C@@](O)(c3ccccc3Cl)[C@H]2C(=O)N2CCC[C@@H]2C(N)=O)cc1OC,inactive,
BrCCCCCBr,inactive,
CC(C)C[C@H](NC(=O)CNC(=O)[C@H](Cc1ccc(O)cc1)NC(=O)[C@H](CO)NC(=O)[C@H](Cc1c[nH]c2ccccc12)NC(=O)[C@H](Cc1cnc[nH]1)NC(=O)[C@@H]1CCC(=O)N1)C(=O)N[C@@H](CCCN=C(N)N)C(=O)N1CCC[C@H]1C(=O)NCC(N)=O (stereo in doubt),inactive,
CN(CCOc1ccc(NS(C)(=O)=O)cc1)CCc1ccc(NS(C)(=O)=O)cc1,inactive,
O=C(c1ccc(O)cc1)c1ccc(O)c(O)c1O,inactive,
O=C(O)c1cc(Br)c(O)c(Br)c1,inactive,
O=C1c2ccccc2C(=O)N1CCl,inactive,
NCCN1CCOCC1,inactive,
Nc1ccc(S(=O)(=O)Nc2ccc(Cl)nn2)cc1,inactive,
C=COCCOCCOCCOC=C,inactive,
OCCN(CCO)c1cccc(Cl)c1,inactive,
CCOc1cc([N+](=O)[O-])c(OCC)cc1N1CCOCC1,inactive,
